Pf apPOL block: Pf-apPOL DNA polymerase inhibition; Recombinant Pf-apPOL, molecular beacon fluorescence, 1.5 h; inhibition, % at 10 µM; 210,000 tested, 0.25% active; AID 1794808
mHTT CaM bind: disrupts binding of mutant huntingtin to calmodulin | 190,000 tested, 3.6% active | inhibition, % at 15 µM | AID 1671202 | AlphaScreen His-mHTT/GST-CaM binding, luminescence;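 also: 0% = both proteins with DMSO and 100% = one protein alone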
Target sequence (P42858 whole entry, looked up, stated change not applied): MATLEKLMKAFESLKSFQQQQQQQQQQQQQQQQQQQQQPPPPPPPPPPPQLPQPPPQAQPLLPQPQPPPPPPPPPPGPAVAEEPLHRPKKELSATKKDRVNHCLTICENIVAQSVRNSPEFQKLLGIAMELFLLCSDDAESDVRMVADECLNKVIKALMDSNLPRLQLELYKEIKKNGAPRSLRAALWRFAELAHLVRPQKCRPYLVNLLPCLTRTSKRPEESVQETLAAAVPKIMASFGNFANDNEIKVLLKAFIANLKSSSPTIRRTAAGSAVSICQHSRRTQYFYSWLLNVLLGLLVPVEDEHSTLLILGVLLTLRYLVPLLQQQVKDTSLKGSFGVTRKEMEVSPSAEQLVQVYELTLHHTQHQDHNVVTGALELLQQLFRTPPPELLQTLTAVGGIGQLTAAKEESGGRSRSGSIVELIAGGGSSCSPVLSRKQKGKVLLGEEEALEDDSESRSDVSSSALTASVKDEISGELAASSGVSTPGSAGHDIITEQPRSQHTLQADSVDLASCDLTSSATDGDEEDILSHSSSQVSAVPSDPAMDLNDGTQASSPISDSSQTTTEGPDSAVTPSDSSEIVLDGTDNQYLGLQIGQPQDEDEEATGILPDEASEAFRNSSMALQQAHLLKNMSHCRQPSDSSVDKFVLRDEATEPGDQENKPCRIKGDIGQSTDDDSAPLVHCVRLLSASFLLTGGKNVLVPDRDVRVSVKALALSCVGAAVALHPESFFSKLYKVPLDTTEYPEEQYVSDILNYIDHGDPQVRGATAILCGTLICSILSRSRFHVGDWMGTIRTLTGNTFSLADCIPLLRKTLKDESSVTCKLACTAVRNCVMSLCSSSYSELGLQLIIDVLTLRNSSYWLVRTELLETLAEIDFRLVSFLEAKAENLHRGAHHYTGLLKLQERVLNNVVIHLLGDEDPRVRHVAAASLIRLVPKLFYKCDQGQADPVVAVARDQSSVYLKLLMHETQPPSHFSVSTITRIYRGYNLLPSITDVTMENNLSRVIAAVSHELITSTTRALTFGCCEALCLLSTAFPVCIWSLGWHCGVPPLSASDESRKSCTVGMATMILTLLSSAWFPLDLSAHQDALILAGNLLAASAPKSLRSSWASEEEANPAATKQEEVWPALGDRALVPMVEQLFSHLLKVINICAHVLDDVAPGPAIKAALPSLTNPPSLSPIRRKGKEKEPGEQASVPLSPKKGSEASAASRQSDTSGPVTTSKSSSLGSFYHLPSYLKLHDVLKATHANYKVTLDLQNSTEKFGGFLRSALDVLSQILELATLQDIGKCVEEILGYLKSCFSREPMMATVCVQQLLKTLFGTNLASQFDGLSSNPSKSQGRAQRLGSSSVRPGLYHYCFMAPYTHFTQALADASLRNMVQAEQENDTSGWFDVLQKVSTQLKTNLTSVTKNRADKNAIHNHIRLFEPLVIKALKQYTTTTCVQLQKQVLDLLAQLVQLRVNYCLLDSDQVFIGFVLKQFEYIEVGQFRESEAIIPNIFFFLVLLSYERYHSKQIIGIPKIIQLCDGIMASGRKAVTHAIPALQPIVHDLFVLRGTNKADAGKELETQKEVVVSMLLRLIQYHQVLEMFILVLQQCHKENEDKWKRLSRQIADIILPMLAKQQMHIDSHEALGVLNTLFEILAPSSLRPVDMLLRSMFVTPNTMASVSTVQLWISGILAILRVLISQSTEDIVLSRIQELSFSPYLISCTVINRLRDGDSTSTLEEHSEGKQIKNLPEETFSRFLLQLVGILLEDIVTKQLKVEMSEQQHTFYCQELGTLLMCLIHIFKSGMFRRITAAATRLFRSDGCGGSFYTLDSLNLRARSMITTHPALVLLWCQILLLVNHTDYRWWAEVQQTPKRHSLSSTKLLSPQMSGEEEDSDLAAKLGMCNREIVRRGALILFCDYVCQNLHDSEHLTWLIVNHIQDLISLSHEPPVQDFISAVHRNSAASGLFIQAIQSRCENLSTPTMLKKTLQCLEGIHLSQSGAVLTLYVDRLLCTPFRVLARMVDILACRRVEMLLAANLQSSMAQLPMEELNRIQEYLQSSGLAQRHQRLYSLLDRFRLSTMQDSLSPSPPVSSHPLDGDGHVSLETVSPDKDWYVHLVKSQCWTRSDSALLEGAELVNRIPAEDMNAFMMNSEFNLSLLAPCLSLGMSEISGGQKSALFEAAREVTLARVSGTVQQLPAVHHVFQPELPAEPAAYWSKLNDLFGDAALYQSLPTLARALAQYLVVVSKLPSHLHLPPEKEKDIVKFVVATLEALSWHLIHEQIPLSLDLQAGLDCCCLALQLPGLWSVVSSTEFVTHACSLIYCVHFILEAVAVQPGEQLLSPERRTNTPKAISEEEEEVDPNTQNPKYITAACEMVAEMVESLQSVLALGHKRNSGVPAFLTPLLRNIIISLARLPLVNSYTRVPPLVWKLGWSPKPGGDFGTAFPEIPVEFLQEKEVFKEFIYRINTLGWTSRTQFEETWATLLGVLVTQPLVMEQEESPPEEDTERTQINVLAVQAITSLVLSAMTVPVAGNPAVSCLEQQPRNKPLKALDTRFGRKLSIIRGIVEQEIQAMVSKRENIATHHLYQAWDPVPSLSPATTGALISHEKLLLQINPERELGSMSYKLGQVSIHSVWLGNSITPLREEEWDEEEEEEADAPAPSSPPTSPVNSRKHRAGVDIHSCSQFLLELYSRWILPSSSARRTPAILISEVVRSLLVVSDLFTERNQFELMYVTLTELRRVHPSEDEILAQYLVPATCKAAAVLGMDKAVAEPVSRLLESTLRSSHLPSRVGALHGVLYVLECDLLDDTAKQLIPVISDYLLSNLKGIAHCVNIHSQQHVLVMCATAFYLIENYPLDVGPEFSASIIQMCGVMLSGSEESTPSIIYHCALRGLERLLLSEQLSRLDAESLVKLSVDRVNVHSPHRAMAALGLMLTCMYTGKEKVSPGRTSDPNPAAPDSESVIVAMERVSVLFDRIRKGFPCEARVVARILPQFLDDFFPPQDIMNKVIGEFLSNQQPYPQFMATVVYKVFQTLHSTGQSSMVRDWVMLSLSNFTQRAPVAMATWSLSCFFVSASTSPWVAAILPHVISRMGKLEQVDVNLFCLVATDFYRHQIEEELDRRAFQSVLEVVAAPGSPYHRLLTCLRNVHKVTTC
Numbers without * were called inactive; i = inactive; . = no result shown; ! = a repeat was not active. The entries come from a sample that favours hits as a whole. Rule as the data show it: active = inhibition above about 50%; inactive = the rest.

SMILES	Pf apPOL block	mHTT CaM bind
CC(=O)N1CCCN(C2=Nc3ccc(C)cc3Oc3ccccc32)CC1	-6	54*
Cc1cc(-c2nc3c(C)cccc3o2)ccc1NC(=O)c1cccs1	-3	28
CN(CCCNC(=O)C1CCCN(c2ccc(N3CCOCC3)nn2)C1)c1ccccc1 (configuration not stated)	-5	55*
O=C(Nc1nc(-c2cc(Cl)ccc2Cl)cs1)c1ccc(N2C(=O)CCC2=O)cc1	0	-6
CC(=O)C1=C(C)NC(SCC(=O)c2ccc(C)cc2)=C(C#N)C1c1ccco1 (configuration not stated)	-3	-12
C=C(C)Cn1c(C(=O)N2CCN(C)CC2)cc2sc(C)cc21	-6	8
O=C1CCN(Cc2ccccc2)CCN1[C@H](CSc1ccccc1)Cc1ccccc1	-3	38
O=C(O)CCCC(=O)N1N=C(c2ccc(Br)cc2)CC1c1ccco1 (configuration not stated)	-2	22
CCOC(=O)c1cnc2nc(C)ccc2c1Nc1cccc(F)c1	-7	14
Nc1ccc(Nc2ccc([N+](=O)[O-])cc2S(=O)(=O)O)cc1	-3	52*
O=C(Nc1ccc(Oc2ccccc2)cc1)C1CC(=O)N(c2ccccc2Cl)C1 (configuration not stated)	0	72*
COc1ccc(-n2c3c(cc(C(=O)NCc4ccccc4)c2=O)C(=O)CCC3)cc1	1	22
CCOc1ccc(N2CC(c3nnc(NC(=O)C4CC4)o3)CC2=O)cc1 (configuration not stated)	-3	11
Cc1ccc(C)c(S(=O)(=O)N=C2C=CC(=O)C(Br)=C2)c1	-2	65*
COc1ccc(CNC(=O)c2cnn3c(C)c(Cc4cc(C)ccc4C)c(C)nc23)cc1	-4	-1
COc1cccc(CN2CCC(C)(O)C(N3CCCC3)C2)c1 (configuration not stated)	-4	18
COc1ccccc1N1CCN(C(=O)c2ccc(-c3cccnc3)nc2)CC1	-2	4
O=C1C=C(Nc2cccc(C(F)(F)F)c2)C(=O)c2ccccc21	2	19
Cc1ccc2[nH]c3c(c2c1)CCCC3NCCCN(C)C (configuration not stated)	-1	36
Cc1ccccc1NC(=O)c1cccnc1-c1cccs1	0	-4
COc1ccc(OC)c(C2C=C(c3ccc(Cl)cc3)Nc3nnnn32)c1 (configuration not stated)	0	17
O=Cc1ccc(-c2ccc([N+](=O)[O-])cc2)o1	-6	5
O=[N+]([O-])c1cc(C(F)(F)F)ccc1N1CCCCC1	1	.
O=C1N/C(=N/N=C/c2ccccc2)S/C1=C\c1ccccc1	.	i
CC(=O)N1CCc2[nH]c3ccc(C(=O)NCCc4ccc(F)cc4)cc3c2C1	-8	52*
SMILES	Pf apPOL block	mHTT CaM bind
O=S(=O)(O)c1cc(-c2nnc(-c3ccccn3)nc2-c2ccc(S(=O)(=O)O)o2)co1	.	100*
O=C(CCSc1ccc(Cl)cc1)Nc1nnc(COc2ccccc2)o1	-34	-2
CCOc1ccccc1NC(=O)N1CCC2(CC1)Nc1cc(F)ccc1-n1cccc12	4	52*
CC1(C)CC(=O)C2=C(C1)Nc1nc(-c3ccc(O)cc3)nn1C2c1ccccc1 (configuration not stated)	0	-9
C(=NN=Cc1cccnc1)c1cccnc1	1	.
CC1CCN(C(=O)C2CCN(S(=O)(=O)c3ccc(Br)cc3)CC2)CC1	-1	9
CC(=O)c1cccc(Nc2nc(-c3ccc(Cl)c(Cl)c3)cs2)c1	1	3
O=C(O)Cc1c[nH]c2ccc(O)cc12	95*!	85*
Oc1c(Cl)cc(Cl)cc1C=NNC(=S)NCC1CCCO1 (configuration not stated)	70*	.
O=C1Nc2ccccc2C12CCN(S(=O)(=O)c1cccc(Cl)c1)C2 (configuration not stated)	-1	77*
CCc1ccc(C2C(C#N)=C(SCC(=O)c3cccc([N+](=O)[O-])c3)NC(C)=C2C(C)=O)cc1 (configuration not stated)	-3	45
CCc1oc2cc(O)ccc2c(=O)c1-c1nc2ccccc2n1C	-2	0
CCCn1cc(S(=O)(=O)Nc2cccc(C)c2)c2cccnc21	1	-1
COc1cc(NC(=O)N2CCCC2c2c(C)noc2C)cc(OC)c1OC (configuration not stated)	-8	2
O=C1CCC[C@@H]2C[C@@]3(C[C@@H]4CCN1[C@H]24)Nc1cc(Cl)ccc1NC3=NC1CCCCC1	-2	30
Cc1ccc(-c2ncccc2O)cc1	-7	1
O=[N+]([O-])c1ccc(CSc2nnc3nc[nH]n23)cc1	-1	5
CCOc1cccc2c1OC(c1ccc(OC)c(OC)c1)N1N=C(c3ccc(C)o3)CC21 (configuration not stated)	-16	63*
CCOCN(C(=O)CSc1nc2ccccc2[nH]1)c1c(C)cccc1CC	-3	15
COc1ccc(C(=O)CN2CCN(CC(=O)Nc3ccccc3F)CC2)cc1OC	-5	17
COc1ccc(NC2=C(N(C)C)C(=O)c3ccccc3C2=O)cc1	-5	63*
COc1cc(CC(=O)O)c(Cc2cc(OC)c(OC)cc2CC(=O)O)cc1OC	18	4
O=C1C(c2ccncc2)N(Cc2ccc(C(F)(F)F)cc2)C(=O)CN1C1CCCCC1 (configuration not stated)	-7	8
CC1CCC2(CC1)N=C(c1ccccc1)C(=O)N2CC(=O)Nc1cccc(Cl)c1 (configuration not stated)	-6	70*
COCCCN1COc2ccc3c(=O)c(Oc4ccc(C(=O)OC)cc4)c(C)oc3c2C1	-19	3

Screening data deposited in PubChem by University of Kansas High Throughput Screening Laboratory.
